Inhibition data for six compounds are collected here from ChEMBL document CHEMBL1961873, “Compounds: GSK PKIS; Assays: Nanosyn kinase panel” (2012).

Each structure is given as a SMILES string.

As usually defined, the inhibition is the drop in the measured response relative to a control, in per cent.

The target in test [1] is Mitogen-activated protein kinase 3 (Homo sapiens) (UniProt P27361). The settings on record: at 1 µM.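 Also: values are mean percent inhibition of MAPK3.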
In test [2] the target is SRSF protein kinase 3 (Homo sapiens) (UniProt Q9UPE1). The settings on record: at 0.1 µM.
Test [3] shares this target. The settings on record: at 1 µM.
Test [4] addresses Mitogen-activated protein kinase 14 (Homo sapiens) (UniProt Q16539). The note with it: at 0.1 µM.
For test [5] the target is unchanged. The note with it: at 1 µM.
The target of test [6] is Mitogen-activated protein kinase 11 (Homo sapiens) (UniProt Q15759). The settings on record: at 0.1 µM.
For test [7] the target is unchanged. The settings on record: at 1 µM.
Test [8] deals with T1, Mitogen-activated protein kinase 13 (Homo sapiens) (UniProt O15264).
T1 sequence (whole entry): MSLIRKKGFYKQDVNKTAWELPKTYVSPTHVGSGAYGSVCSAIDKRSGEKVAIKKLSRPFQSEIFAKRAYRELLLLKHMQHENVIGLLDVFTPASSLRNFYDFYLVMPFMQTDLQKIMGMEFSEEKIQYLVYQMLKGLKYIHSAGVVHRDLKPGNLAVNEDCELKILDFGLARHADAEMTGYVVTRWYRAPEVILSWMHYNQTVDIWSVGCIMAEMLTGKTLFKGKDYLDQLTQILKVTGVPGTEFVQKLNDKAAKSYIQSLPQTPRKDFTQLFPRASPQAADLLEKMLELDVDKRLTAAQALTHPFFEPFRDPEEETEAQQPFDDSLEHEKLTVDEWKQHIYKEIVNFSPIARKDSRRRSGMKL
The settings on record: at 0.1 µM.

Test [9] deals with T1, Mitogen-activated protein kinase 13 (Homo sapiens). The note with it: at 1 µM.
In test [10] the target is T2, Mitogen-activated protein kinase 12 (Homo sapiens) (UniProt P53778).
T2 sequence (whole entry): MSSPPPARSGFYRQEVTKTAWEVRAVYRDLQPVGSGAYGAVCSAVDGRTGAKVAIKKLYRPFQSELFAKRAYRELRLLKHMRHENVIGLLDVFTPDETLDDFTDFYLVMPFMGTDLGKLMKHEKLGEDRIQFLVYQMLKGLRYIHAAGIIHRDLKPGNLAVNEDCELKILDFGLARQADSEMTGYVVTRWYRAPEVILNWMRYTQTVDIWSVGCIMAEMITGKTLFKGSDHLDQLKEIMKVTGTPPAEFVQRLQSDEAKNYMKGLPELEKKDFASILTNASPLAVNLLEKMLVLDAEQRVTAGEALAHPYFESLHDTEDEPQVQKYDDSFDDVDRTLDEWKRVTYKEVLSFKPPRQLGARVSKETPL
The note with it: at 0.1 µM.

Test [11] concerns the target T2, Mitogen-activated protein kinase 12 (Homo sapiens). The note with it: at 1 µM.
Test [12] has as its target SRSF protein kinase 1 (Homo sapiens) (UniProt Q96SB4). The settings on record: at 0.1 µM.
Test [13] has the same target. The note with it: at 1 µM.
Test [14] addresses Phosphatidylinositol 4,5-bisphosphate 3-kinase catalytic subunit alpha isoform (Homo sapiens) (UniProt P42336). The settings on record: at 0.1 µM.
Test [15] has the same target. The note with it: at 1 µM.
Test [16] deals with T3, Phosphatidylinositol 4,5-bisphosphate 3-kinase catalytic subunit delta isoform (Homo sapiens) (UniProt O00329).
T3 sequence (whole entry): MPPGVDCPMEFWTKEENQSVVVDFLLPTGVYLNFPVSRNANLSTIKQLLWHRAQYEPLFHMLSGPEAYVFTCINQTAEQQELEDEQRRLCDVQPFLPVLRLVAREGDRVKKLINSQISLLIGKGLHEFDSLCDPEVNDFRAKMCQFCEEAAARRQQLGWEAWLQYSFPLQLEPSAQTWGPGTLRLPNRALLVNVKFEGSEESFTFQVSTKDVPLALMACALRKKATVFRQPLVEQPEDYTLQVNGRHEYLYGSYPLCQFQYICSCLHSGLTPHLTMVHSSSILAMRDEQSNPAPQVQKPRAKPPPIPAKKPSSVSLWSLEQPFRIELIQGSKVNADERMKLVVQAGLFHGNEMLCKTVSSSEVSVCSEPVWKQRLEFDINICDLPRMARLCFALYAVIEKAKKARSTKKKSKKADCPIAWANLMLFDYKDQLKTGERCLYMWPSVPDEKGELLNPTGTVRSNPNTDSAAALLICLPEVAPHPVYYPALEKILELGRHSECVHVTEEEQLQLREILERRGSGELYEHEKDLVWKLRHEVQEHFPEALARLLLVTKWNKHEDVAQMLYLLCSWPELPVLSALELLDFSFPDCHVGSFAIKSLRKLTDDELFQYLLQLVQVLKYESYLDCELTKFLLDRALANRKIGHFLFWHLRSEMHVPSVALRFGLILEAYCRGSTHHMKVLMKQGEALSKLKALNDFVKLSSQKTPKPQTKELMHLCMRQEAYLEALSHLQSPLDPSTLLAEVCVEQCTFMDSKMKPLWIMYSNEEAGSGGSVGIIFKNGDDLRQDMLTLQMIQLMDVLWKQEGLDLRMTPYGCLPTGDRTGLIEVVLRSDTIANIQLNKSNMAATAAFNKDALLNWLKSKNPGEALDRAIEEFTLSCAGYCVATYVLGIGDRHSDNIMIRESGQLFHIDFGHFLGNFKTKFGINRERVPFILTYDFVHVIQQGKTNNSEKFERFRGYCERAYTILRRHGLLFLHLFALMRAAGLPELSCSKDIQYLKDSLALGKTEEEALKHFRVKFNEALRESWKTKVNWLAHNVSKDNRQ
The settings on record: at 0.1 µM.

In test [17] the target is T3, Phosphatidylinositol 4,5-bisphosphate 3-kinase catalytic subunit delta isoform (Homo sapiens). The note with it: at 1 µM.
The target of test [18] is Phosphatidylinositol 4-kinase beta (Homo sapiens) (UniProt Q9UBF8). The note with it: at 0.1 µM.
For test [19] the target is unchanged. The note with it: at 1 µM.
For test [20], the target named is Sphingosine kinase 1 (Homo sapiens) (UniProt Q9NYA1). The settings on record: at 0.1 µM.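 Also: mean percent inhibition of SPHK1 activity, measured within the GSK PKIS screening panel.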
Sequence of Sphingosine kinase 1 (Homo sapiens) (Q9NYA1 whole entry): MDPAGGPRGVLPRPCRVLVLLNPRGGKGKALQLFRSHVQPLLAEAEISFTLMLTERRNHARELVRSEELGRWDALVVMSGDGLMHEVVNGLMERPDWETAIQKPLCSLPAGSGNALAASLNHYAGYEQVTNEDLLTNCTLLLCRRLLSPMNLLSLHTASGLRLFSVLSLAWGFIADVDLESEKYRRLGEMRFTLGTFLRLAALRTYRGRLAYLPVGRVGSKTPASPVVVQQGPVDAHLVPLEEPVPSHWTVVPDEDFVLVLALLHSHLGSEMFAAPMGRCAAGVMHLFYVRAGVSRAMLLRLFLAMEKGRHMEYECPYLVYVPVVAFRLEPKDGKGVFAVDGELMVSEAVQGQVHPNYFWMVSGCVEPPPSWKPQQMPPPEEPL

Sequence of Mitogen-activated protein kinase 11 (Homo sapiens) (Q15759 whole entry): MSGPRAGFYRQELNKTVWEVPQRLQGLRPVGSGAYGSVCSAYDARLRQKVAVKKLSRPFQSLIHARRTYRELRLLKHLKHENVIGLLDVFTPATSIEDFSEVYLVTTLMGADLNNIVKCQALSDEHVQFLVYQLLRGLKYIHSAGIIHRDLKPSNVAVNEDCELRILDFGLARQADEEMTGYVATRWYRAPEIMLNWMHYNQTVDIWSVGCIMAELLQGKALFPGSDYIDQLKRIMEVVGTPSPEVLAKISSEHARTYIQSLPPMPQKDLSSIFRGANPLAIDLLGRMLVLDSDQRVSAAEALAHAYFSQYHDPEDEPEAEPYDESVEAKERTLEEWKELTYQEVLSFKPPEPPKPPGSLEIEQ
Sequence of SRSF protein kinase 3 (Homo sapiens) (Q9UPE1 whole entry): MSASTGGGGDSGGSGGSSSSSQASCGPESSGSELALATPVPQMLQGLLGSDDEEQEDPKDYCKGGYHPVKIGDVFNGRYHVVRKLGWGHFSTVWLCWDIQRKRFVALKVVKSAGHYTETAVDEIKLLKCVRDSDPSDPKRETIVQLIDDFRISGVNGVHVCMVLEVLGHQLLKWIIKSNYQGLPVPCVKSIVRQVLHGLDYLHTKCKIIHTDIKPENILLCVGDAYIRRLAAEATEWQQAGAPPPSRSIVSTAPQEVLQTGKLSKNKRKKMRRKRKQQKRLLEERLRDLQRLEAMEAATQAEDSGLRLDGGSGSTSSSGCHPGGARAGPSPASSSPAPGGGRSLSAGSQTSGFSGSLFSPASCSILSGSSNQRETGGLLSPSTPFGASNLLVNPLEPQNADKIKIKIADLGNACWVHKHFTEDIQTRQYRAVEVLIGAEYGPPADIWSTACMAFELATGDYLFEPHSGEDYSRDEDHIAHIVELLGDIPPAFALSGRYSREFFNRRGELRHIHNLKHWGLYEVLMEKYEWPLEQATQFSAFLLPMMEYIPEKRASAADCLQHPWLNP
Sequence of Phosphatidylinositol 4,5-bisphosphate 3-kinase catalytic subunit alpha isoform (Homo sapiens) (P42336 whole entry, canonical isoform): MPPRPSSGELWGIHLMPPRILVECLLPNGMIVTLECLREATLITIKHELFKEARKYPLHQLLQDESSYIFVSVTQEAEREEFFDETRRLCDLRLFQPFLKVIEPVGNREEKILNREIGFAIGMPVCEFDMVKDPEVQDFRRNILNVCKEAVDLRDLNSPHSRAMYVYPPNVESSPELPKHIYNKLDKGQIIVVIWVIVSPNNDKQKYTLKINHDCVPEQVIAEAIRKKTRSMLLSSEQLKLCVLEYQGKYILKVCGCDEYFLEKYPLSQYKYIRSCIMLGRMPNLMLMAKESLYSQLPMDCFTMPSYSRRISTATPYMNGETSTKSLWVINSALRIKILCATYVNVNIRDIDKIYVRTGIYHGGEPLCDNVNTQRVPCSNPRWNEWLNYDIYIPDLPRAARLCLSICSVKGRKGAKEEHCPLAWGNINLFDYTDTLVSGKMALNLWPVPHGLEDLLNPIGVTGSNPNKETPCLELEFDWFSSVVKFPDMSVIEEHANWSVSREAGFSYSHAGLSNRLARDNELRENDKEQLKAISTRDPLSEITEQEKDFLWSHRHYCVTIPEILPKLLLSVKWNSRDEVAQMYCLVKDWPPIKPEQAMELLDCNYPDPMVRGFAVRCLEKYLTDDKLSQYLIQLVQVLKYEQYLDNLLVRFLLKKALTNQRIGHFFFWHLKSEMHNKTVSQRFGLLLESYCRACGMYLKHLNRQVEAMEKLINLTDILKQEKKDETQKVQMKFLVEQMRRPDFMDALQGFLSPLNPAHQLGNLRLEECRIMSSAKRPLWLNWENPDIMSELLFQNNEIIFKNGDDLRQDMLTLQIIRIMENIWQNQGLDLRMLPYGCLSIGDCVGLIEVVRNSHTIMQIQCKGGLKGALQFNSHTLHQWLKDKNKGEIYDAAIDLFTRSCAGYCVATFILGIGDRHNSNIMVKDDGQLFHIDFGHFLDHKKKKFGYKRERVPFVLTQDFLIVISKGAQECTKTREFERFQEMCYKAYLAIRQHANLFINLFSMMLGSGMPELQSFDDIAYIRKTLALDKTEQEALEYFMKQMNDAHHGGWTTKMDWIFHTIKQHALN
Sequence of SRSF protein kinase 1 (Homo sapiens) (Q96SB4 whole entry): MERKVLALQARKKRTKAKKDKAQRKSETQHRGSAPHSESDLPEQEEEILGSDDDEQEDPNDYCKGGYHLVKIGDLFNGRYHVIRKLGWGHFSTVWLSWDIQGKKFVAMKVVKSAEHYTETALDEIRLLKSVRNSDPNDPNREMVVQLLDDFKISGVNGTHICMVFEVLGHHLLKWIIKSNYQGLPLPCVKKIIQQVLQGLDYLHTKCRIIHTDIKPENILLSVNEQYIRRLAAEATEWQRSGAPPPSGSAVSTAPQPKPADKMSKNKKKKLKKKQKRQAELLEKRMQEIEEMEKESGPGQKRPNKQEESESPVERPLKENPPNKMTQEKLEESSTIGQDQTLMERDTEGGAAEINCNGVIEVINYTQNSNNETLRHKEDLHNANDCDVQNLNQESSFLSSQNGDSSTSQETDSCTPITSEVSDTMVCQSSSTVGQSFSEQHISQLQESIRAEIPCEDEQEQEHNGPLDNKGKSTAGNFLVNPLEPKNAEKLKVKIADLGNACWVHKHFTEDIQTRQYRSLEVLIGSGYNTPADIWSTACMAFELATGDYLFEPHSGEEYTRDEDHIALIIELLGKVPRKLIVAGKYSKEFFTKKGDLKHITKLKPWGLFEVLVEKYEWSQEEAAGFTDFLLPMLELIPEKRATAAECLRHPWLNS
Sequence of Mitogen-activated protein kinase 3 (Homo sapiens) (P27361 whole entry): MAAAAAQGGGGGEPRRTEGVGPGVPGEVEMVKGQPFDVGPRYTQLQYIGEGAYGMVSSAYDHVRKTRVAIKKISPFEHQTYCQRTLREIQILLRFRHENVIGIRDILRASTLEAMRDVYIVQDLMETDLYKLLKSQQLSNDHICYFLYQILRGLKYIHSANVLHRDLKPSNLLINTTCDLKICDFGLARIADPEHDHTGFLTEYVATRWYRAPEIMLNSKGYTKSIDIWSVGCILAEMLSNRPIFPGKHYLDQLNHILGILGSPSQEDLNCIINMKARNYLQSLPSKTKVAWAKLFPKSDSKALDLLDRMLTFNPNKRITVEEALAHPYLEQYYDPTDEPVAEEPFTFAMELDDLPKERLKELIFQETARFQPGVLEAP
Sequence of Phosphatidylinositol 4-kinase beta (Homo sapiens) (Q9UBF8 2-816 limits assumed): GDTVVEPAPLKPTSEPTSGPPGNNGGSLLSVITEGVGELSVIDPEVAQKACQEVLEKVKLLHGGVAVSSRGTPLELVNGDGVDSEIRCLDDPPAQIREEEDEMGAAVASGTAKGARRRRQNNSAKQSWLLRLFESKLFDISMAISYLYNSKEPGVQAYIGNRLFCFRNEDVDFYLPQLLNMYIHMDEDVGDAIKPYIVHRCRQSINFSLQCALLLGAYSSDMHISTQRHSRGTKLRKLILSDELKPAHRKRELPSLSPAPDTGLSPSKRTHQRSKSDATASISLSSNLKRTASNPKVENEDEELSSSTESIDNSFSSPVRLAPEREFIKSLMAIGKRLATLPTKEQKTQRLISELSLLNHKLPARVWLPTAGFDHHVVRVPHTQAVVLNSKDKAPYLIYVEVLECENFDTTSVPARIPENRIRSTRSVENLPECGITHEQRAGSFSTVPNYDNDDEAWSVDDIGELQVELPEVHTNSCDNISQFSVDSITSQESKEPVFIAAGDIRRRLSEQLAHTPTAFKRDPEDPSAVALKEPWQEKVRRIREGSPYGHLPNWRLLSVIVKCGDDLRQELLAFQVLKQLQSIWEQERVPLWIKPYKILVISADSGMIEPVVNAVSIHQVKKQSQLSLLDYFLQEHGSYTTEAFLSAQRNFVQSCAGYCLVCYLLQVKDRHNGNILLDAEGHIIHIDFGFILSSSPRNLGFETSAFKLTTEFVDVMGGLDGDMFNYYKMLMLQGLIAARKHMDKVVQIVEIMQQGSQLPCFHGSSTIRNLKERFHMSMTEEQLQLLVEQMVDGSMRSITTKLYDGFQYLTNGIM
Sequence of Mitogen-activated protein kinase 14 (Homo sapiens) (Q16539 whole entry): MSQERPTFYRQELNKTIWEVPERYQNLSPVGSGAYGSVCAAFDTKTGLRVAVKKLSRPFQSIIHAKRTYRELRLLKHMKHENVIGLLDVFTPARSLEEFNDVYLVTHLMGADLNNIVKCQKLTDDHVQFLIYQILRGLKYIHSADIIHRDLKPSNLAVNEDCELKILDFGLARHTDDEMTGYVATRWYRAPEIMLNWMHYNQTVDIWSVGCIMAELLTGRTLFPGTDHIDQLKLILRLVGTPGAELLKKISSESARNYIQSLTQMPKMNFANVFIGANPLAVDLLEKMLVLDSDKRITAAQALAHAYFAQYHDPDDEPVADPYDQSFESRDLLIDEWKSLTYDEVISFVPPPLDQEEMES

Turning to `Nc1ncc(-c2cccc(S(N)(=O)=O)c2)c2scc(-c3ccc(F)c(Cl)c3)c12`, the inhibition is 5.48% in test [1]; -1.03% in test [2]; 0.1% in test [3]; 13.9% in test [4]; 55.9% in test [5]; 21.8% in test [6]. Further, the inhibition is 62.3% in test [7]; 3.01% in test [8]; 1.94% in test [9]; 2.88% in [10]; 3.12% in [11]; -2.06% in test [12]. Besides, the inhibition was -3.1% in test [13]; 4.44% in [14]; 8.82% in test [15]; 1.02% in test [16]; 3.18% in test [17]; 7.12% in test [18]. For the same compound, the inhibition is 1.6% in test [19] and -0.6% in test [20].

As to `O=C(Nc1n[nH]c2cc(-c3ccc(F)cc3)ccc12)C1CC1`, the inhibition was 0.11% in test [1]; -0.27% in test [2]; 0.1% in [3]; 3.02% in [4]; 7.71% in [5]; 3.42% in test [6]. The inhibition in test [7] was 7.25%; in [8], 2.38%; in test [9], 4.36%; in [10], 2.05%; in test [11], 2.53%; in [12], -1.78%. Further, the inhibition in test [13] was -2.19%; in test [14], 5.93%; in test [15] it was 9.6%; in test [16], 7.39%; in [17], 10.8%; in test [18] it was 3.38%. In addition, the inhibition was -2.55% in [19] and 2.17% in [20].

Turning to `Clc1ccc(-c2nn3ncccc3c2-c2ccnc(Nc3ccccc3)n2)cc1`, the inhibition in test [1] is 0.24%; in test [2] it was -0.67%; in test [3], -1.16%; in [4] it was 46.5%; in test [5], 82.8%; in [6] it was 13.1%. For the same compound, the inhibition was 58.8% in test [7]; 0.09% in test [8]; 1.39% in test [9]; 2.11% in [10]; 1.71% in test [11]; -1.15% in test [12]. In addition, the inhibition in test [13] was -1.1%; in test [14], 2.48%; in test [15], 5.33%; in test [16], 4.92%; in [17], 7.17%; in test [18] it was -0.39%. The inhibition is 0.11% in test [19] and 0.81% in test [20].

With `COc1ccc(CNC(=O)c2ccc(-c3cc(-c4nnc(C)o4)ccc3C)cc2)cc1`, the inhibition in [1] was 1.53%; in test [2], 2.42%; in test [3], 6.02%; in test [4] it was 19.4%; in [5], 66.6%; in test [6], 10.1%. Further, the inhibition in [7] was 46.3%; in test [8], 1.25%; in test [9], 2.3%; in test [10], 0.94%; in test [11], 2.59%; in test [12], 2.79%. Further, the inhibition in test [13] was 9.14%; in test [14], 0.29%; in test [15], -1.87%; in test [16], -0.28%; in [17] it was -2.1%; in test [18], 3.82%. The inhibition in test [19] is 0.88%; in [20], 1.51%.

Take `[O-][S+]1CCN(Cc2ccc(-c3ccc4ncnc(Nc5ccc(OCc6cccc(F)c6)c(Cl)c5)c4c3)o2)CC1`: the inhibition in test [1] was 4.13%; in [2] it was -2.3%; in test [3] it was -1%; in [4], 15.9%; in test [5] it was 14.9%; in [6], 7.73%. In addition, the inhibition is 6.99% in test [7]; 4.67% in test [8]; 3% in test [9]; 3.02% in test [10]; 4.04% in test [11]; -1.9% in [12]. The inhibition in [13] is -2.12%; in [14], 5.72%; in test [15] it was 6.58%; in test [16], 2.17%; in test [17], 6.89%; in [18], 0.59%. For the same compound, the inhibition in [19] was -7.5%; in test [20], -0.15%.

With `O=S(=O)(CCNCc1ccc(-c2ccc3ncnc(Nc4ccc(OCc5cccc(F)c5)c(Cl)c4)c3c2)o1)c1ccccc1`, the inhibition in [1] was 6%; in test [2] it was -1.7%; in test [3], 3.71%; in [4] it was 16.1%; in test [5] it was 14%; in [6] it was 6.03%. Also, the inhibition in [7] was 6.99%; in test [8], 6.05%; in [9], 5.53%; in test [10], 3.55%; in test [11], 5.41%; in test [12] it was -1.17%. The inhibition in test [13] is -1.46%; in test [14], 5.28%; in test [15] it was 5.59%; in test [16], 0.47%; in [17] it was 6.33%; in [18], -6.34%. Further, the inhibition in [19] was -9.91%; in test [20] it was 1.07%.
